{"source": "paper PMC4552634", "about": "“A New Set of Chemical Starting Points with Plasmodium falciparum Transmission-Blocking Potential for Antimalarial Drug Discovery” (PLoS ONE, 2015)", "note": "Among all 13,000 compounds or so, about 3,200 (25%) showed an effect of 50% or more. The list shows a part of the results."}
{"system": "P. falciparum stage V gametocytes", "design": "BacTiter-Glo ATP luminescence viability of purified stage V gametocytes in 384-well plates, per cent inhibition versus DMSO", "details": "48 h, 5 µM; inhibitor", "units": {"% Inhibition": "%"}}
{"molecule": "Cc1cc(C(=O)Nc2ccc3c(c2)CCN3C2CCN(Cc3ccc(O)cc3)C2)no1", "note": "(centres unmarked) [TCMDC-135078]", "% Inhibition": -0.5259}
{"molecule": "Cc1cc(NC(=O)c2sc3ccccc3c2O)no1", "note": "[TCMDC-124522]", "% Inhibition": -1.25}
{"molecule": "O=[N+]([O-])c1ccc(Nc2nc(N/N=C/c3cccc(O)c3)nc(N3CCCC3)n2)cc1", "note": "[TCMDC-123855]", "% Inhibition": 36.76}
{"molecule": "Cn1c(=O)n(C)c2cc(CNCCNc3ccnc4cc(Cl)ccc34)ccc21", "note": "[TCMDC-125236]", "% Inhibition": 26.13}
{"molecule": "COc1ccc(C(=O)Nc2ccc(Cl)cc2C(=O)Nc2ccncc2)cc1", "note": "[TCMDC-123739]", "% Inhibition": 84.9}
{"molecule": "NC1=NC(c2ccccc2)(c2ccccc2)C(=O)N1CCOc1ccccc1", "note": "[TCMDC-136493]", "% Inhibition": -46.39}
{"molecule": "CCOC(=O)c1ccc(NC(=O)Nc2ccc(-c3ccc(-c4nc5ccc(C(F)(F)F)cc5[nH]4)cc3)cc2)cc1", "note": "[TCMDC-133260]", "% Inhibition": 23.97}
{"molecule": "O=S(=O)(c1cc(Cl)c(Cl)cc1Cl)N1CCCCC(c2ccc(C(F)(F)F)cc2)=N1", "note": "[TCMDC-134542]", "% Inhibition": -0.152}
{"molecule": "CN(C(=O)Cc1ccc(Cl)cc1)C1CCN(CCCCCNC(=O)/C=C/c2ccc(Cl)c(Cl)c2)CC1", "note": "[TCMDC-139988]", "% Inhibition": -15.24}
{"molecule": "COC(=O)c1cccc(OCCNC2CCN(C[C@H](O)c3ccnc4ccc(OC)cc34)CC2)c1", "note": "[TCMDC-140710]", "% Inhibition": -10.21}
{"molecule": "CC1CCCCN1Cc1cccc(-c2c[nH]c3nc(NC4CCCC4)ncc23)c1", "note": "(centres unmarked) [TCMDC-133776]", "% Inhibition": -28.36}
{"molecule": "COc1ccc2nccc([C@@H](O)CN3CCC(NC(=O)/C=C/c4cccc(-c5ccccc5)c4)CC3)c2c1", "note": "[TCMDC-141043]", "% Inhibition": -22.17}
{"molecule": "N#Cc1ccc2c(c1)CCN(CCC1CCC(NC(=O)c3cc4cccc(Cl)c4[nH]3)CC1)CC2", "note": "(centres unmarked) [TCMDC-139685]", "% Inhibition": -1.386}
{"molecule": "COc1cccc(OC)c1CN1CCC(N(C)CCCCCCCCCN2CCC(OC(=O)Nc3ccccc3-c3ccccc3)CC2)CC1", "note": "[TCMDC-134690]", "% Inhibition": 126.7}
{"molecule": "Cc1noc(-c2ccc3c(c2)CCN(CCC2CCC(NC(=O)/C=C/c4ccc(F)cc4)CC2)CC3)n1", "note": "(centres unmarked) [TCMDC-139865]", "% Inhibition": -60.69}
{"molecule": "CCN1C(=O)C(CC(=O)Nc2cccc(Cl)c2)N(Cc2ccc(OC)c(OC)c2)C1=S", "note": "(stereo not drawn) [TCMDC-123795]", "% Inhibition": 79.41}
{"molecule": "CCCc1ccccc1OCC(O)CN(C1CCCC1)C1CCCC1", "note": "(centres unmarked) [TCMDC-131423]", "% Inhibition": -5.815}
{"molecule": "CCn1ccc2c(N3CCCS3(=O)=O)cc(C(=O)N[C@@H](Cc3ccccc3)[C@H](O)CNC3CCCCC3)cc21", "note": "[TCMDC-135315]", "% Inhibition": 41.25}
{"molecule": "COc1cc(-c2nc(C(C)(C)CN)[nH]c2-c2ccncc2)ccc1Br", "note": "[TCMDC-140674]", "% Inhibition": -82.82}
{"molecule": "O=S(=O)(NCCN1CCCC1)c1ccc(-c2cccc(CNCCc3cccs3)c2)cc1", "note": "[TCMDC-132374]", "% Inhibition": 64.21}
{"molecule": "COc1ccc(C(=O)Nc2ccc3oc(-c4ccc(C(F)(F)F)cc4)cc3c2)cc1CCCN(C)C", "note": "[TCMDC-138694]", "% Inhibition": 15.28}
{"molecule": "CC(C)(C)c1ccc2nc(-c3ccc(/C=C/C(=O)NCc4cccc(C(F)(F)F)c4)cc3)[nH]c2c1", "note": "[TCMDC-140458]", "% Inhibition": -22.76}
{"molecule": "COc1ccc(C(=O)C2CCN(CCCCNC(=O)c3ccc(NC(=O)c4cc(Cl)cc(Cl)c4)cc3)CC2)cc1", "note": "[TCMDC-138228]", "% Inhibition": -14.09}
{"molecule": "O=C(NC(CCCN1CCC(c2ccccc2)CC1)c1ccc(Cl)c(Cl)c1)c1cc(C(F)(F)F)cc(C(F)(F)F)c1", "note": "(centres unmarked) [TCMDC-141900]", "% Inhibition": 23.85}
{"molecule": "Cc1cc(N2CCC(NS(=O)(=O)c3ccc(F)cc3)CC2)nc(Nc2cccc(C#N)c2)n1", "note": "[TCMDC-134214]", "% Inhibition": 18.32}
{"molecule": "Cc1cnc(NCCc2ccc(F)cc2)nc1NCCC(=O)Nc1ccccc1", "note": "[TCMDC-134850]", "% Inhibition": 59.7}
{"molecule": "CN1CCN(CCCN(Cc2ccc(-c3cccc(CNCc4ccc5c(c4)OCO5)c3)cc2)C(=O)NC2CCCCC2)CC1", "note": "[TCMDC-140642]", "% Inhibition": 56.14}
{"molecule": "CN(C)Cc1ccc2nc(-c3cccc(Cc4cc(Cl)ccc4OCc4ccc(Cl)cc4F)n3)[nH]c2c1", "note": "[TCMDC-136892]", "% Inhibition": 34.33}
{"molecule": "COC(=O)c1ccc2nc(-c3ccc(C(=O)NCc4ccc(Cl)c(Cl)c4)cc3)[nH]c2c1", "note": "[TCMDC-140445]", "% Inhibition": 73.87}
{"molecule": "CC1(CCCCN2CCC(Cc3ccccc3)CC2)C(=O)Nc2ccccc21", "note": "(centres unmarked) [TCMDC-140796]", "% Inhibition": 0.5554}
{"molecule": "O=C(Nc1cc(F)cc(F)c1)N[C@H]1CCN(CCCCCNC(=O)C2CC2c2ccc(Cl)c(Cl)c2)C1", "note": "(stereo partly drawn) [TCMDC-136263]", "% Inhibition": 23.53}
{"molecule": "CCCNCc1ccc(-c2ccc(CN(CCOC)C(=O)c3cccc(C#N)c3)cc2)nc1", "note": "[TCMDC-141538]", "% Inhibition": 90.8}
{"molecule": "CN1CCN(c2ccnc3ccc(NC(=O)Nc4ccc(-c5ccncc5)c(C#N)c4)cc23)CC1", "note": "[TCMDC-139268]", "% Inhibition": 80.15}
{"molecule": "CCCN(CCC)C(=O)c1cc(C(=O)N[C@@H](Cc2ccccc2)[C@H](O)CNCc2cccc(C(F)(F)F)c2)cc(N2CCCCS2(=O)=O)c1", "note": "[TCMDC-138883]", "% Inhibition": -16.54}
{"molecule": "O=C(NCCCCN1CCC(c2ccc3c(c2OCCCO)CCCC3)CC1)c1ccc(-c2ccc(C(F)(F)F)cc2)cc1", "note": "[TCMDC-138743]", "% Inhibition": 141.9}
{"molecule": "CN1CCN(CCCCCCNc2c3ccccc3nc3ccccc23)CC1", "note": "[TCMDC-137542]", "% Inhibition": 98.34}
{"molecule": "COc1ccc(-c2c3c(=O)n(C)c(=O)n(C)c3c3nnc4ccccc4n23)cc1", "note": "[TCMDC-125099]", "% Inhibition": -11.53}
{"molecule": "CN1C(=O)OC[C@@H]1Cc1ccc2[nH]cc(C3=CCN(Cc4ccccc4)CC3)c2c1", "note": "[TCMDC-137790]", "% Inhibition": 15.2}
{"molecule": "O=c1ccc2ncc(Cl)c3c2n1CC3CN1CCC(NCc2cc3c(cn2)OCCO3)CC1", "note": "(centres unmarked) [TCMDC-135967]", "% Inhibition": 20.98}
{"molecule": "Cc1nn(-c2ccccc2)nc1C(=O)N(Cc1ccc(-c2ccc(CNCCc3ccc(S(C)(=O)=O)cc3)cn2)cc1)C1CC1", "note": "[TCMDC-141523]", "% Inhibition": 39.99}
{"molecule": "CC(=O)Oc1c(C2C=CCCC2)c(OC(C)=O)c2ccccc2c1OC(C)=O", "note": "(stereo not drawn) [TCMDC-138176]", "% Inhibition": 9.671}
{"molecule": "CC(C)Oc1cc2c(cc1NS(=O)(=O)c1ccc(-c3ccc(Cl)cc3)cc1F)CCN(C)CC2", "note": "[TCMDC-141589]", "% Inhibition": -14.09}
{"molecule": "CS(=O)(=O)CCNCc1ccc(-c2ccc3c(Nc4ccc(Oc5ccccn5)cc4)ccnc3c2)o1", "note": "[TCMDC-138444]", "% Inhibition": 5.347}
{"molecule": "CCCNCc1ccc(-c2ccc(CNC3Cc4ccccc4C3)cc2)nc1", "note": "[TCMDC-141616]", "% Inhibition": 6.713}
{"molecule": "c1csc(-c2nc(NCC3CCCO3)ncc2-c2ccsc2)n1", "note": "(centres unmarked) [TCMDC-125365]", "% Inhibition": 7.159}
{"molecule": "Cc1nc(N)nc(N)c1-c1ccc(Br)c(Br)c1", "note": "[TCMDC-137372]", "% Inhibition": 14.5}
{"molecule": "CC(C)=CCN1CCC(C(=O)Nc2ccc(-c3nc4ccccc4[nH]3)cc2)CC1", "note": "[TCMDC-124613]", "% Inhibition": -52.31}
{"molecule": "Cc1ccc(NC(=O)N2CCC(n3c(-c4ccccc4)nc4cccnc43)CC2)cc1F", "note": "[TCMDC-124742]", "% Inhibition": 24.56}
{"molecule": "COc1ccc2nc(N3CCNCC3)nc(NCCCc3ccccc3)c2c1", "note": "[TCMDC-138367]", "% Inhibition": 61.05}
{"molecule": "COc1ccc2nccc([C@@H](O)CN3CCC(NCc4nc5cc(F)ccc5o4)CC3)c2c1", "note": "[TCMDC-140783]", "% Inhibition": -5.365}
{"molecule": "Cn1cc(C(=O)Nc2cccc(-c3cccc(-c4nc5ccc(F)cc5[nH]4)c3)c2)n(C)c1=O", "note": "[TCMDC-137136]", "% Inhibition": -0.01557}
{"molecule": "NC(=O)c1cc(-c2ccccc2)cc2c(C3CCC(NCc4ccccc4)C3)c[nH]c12", "note": "(stereo not drawn) [TCMDC-136335]", "% Inhibition": 119.1}
{"molecule": "COc1ccc(Cc2cccc(C(C(=O)NCc3cc(Cl)cc(Cl)c3)N3CCN(C)CC3)c2)cc1", "note": "(centres unmarked) [TCMDC-135619]", "% Inhibition": 76.97}
{"molecule": "O=C(Cc1ccc(NC(=O)c2ccc(O)c(-c3cccc([N+](=O)[O-])c3)c2)cc1)NCCN1CCCCC1", "note": "[TCMDC-140797]", "% Inhibition": 2.849}
{"molecule": "CC(=O)Nc1ccc(C(=O)Nc2ccc(-c3cccc(-c4nc5ccccc5[nH]4)c3)cc2)cn1", "note": "[TCMDC-136819]", "% Inhibition": -15.84}
{"molecule": "O=C(NCc1ccccc1)c1ccc(C(=O)NCC2CNCCO2)cc1", "note": "(centres unmarked) [TCMDC-136507]", "% Inhibition": 8.876}
{"molecule": "CN1CCN(c2cccc(-c3nnc(-c4cccc(OCC(=O)NCc5ccc(C(F)(F)F)cc5)c4)o3)c2)CC1", "note": "[TCMDC-134943]", "% Inhibition": 0.9055}
{"molecule": "CCOc1cccc(C(=O)Nc2cccc(CN3CCCN(Cc4ccc(O)cc4)CC3)c2)c1", "note": "[TCMDC-141862]", "% Inhibition": 17.88}
{"molecule": "COc1ccc(CNC2CCN(C)CC2)cc1-c1ccc(S(=O)(=O)NC2CCC2)c(F)c1", "note": "[TCMDC-132263]", "% Inhibition": 28.54}
{"molecule": "O=C(/C=C/c1cccs1)NCC(NCCCNc1cc(=O)c2ccccc2[nH]1)c1cc(Br)cc(Br)c1", "note": "(stereo not drawn) [TCMDC-140318]", "% Inhibition": -18.64}
{"molecule": "Cc1ccc(NC(=O)c2ccc(CN3CCCN(CC4CCCCC4)CC3)cc2)cc1", "note": "[TCMDC-136397]", "% Inhibition": -64.33}
{"molecule": "O=C(/C=C/c1ccc(Cl)c(Cl)c1)NCC1CCCC(CN2CCC(c3c[nH]c4ccccc34)CC2)C1", "note": "(centres unmarked) [TCMDC-139490]", "% Inhibition": -31.4}
